Experimental data reported in PubChem BioAssay (NCATS).
Records with an inconclusive call do not appear. A number with no mark means an inactive call. Active and inactive are the calls of the source. Calls come from the whole dose curve; as a rule, active = well fitted inhibition curve with a large enough effect; inconclusive = small, poorly fitted or top-dose-only effect; inactive = no such curve, though single readings can be large or run the other way.

biological target: N-terminal Xaa-Pro-Lys N-methyltransferase 1 (Homo sapiens) (UniProt Q9BV86); test: qHTS Assay for Inhibitors of N-terminal methyltransferase 1 (NTMT1): LOPAC validation of the NTMT1 SAHH-coupled ThioGlo3 Assay (AID 1347143); details: recombinant NTMT1, SAHH-coupled ThioGlo3 fluorescence; series mostly up to 114 µM; activity change, negative = inhibition: at the top concentration;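 note: SAH from peptide methylation measured as thiol fluorescence via SAHH coupling and ThioGlo3; nearly all actives have a fitted effect of over 70% in size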
How it was run: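 In this qHTS pilot against the LOPAC set, 125nM NTMT1 met compounds tested at multiple concentrations, and fluorescence was normalized to background.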
% is set by controls: 0 for no effect and ±100 for the full control effect; potency is the fitted concentration of half-maximal effect.

N-terminal Xaa-Pro-Lys N-methyltransferase 1 (Homo sapiens), sequence (Q9BV86 whole entry, looked up): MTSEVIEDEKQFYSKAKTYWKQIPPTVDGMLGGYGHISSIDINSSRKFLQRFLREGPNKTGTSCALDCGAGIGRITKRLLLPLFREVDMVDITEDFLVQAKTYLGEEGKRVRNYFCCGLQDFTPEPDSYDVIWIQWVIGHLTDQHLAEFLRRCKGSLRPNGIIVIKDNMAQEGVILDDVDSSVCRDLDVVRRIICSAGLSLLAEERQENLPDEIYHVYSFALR

First: CC(C(=O)O)c1ccc(CC2CCCC2=O)cc1 (stereo unspecified)
Second: Nc1c2c(nc3ccccc13)CCCC2O (stereo unspecified)
The “activity change, negative = inhibition” value of the first is higher: -12.7% for the first, -18.7% for the second.

Compared with `CN=C(NC#N)NCCSCc1nc[nH]c1C`, `CC(N=C(NC#N)Nc1ccncc1)C(C)(C)C` (stereo unspecified) is lower in “activity change, negative = inhibition” value: -5.11% for the first, -18.1% for the second.

First: CC(=O)OCC1=C(C(=O)O)N2C(=O)[C@@H](NC(=O)Cc3cccs3)[C@H]2SC1
Second: CO[C@@]1(NC(=O)CSCC#N)C(=O)N2C(C(=O)O)=C(CSc3nnnn3C)CS[C@@H]21
The “activity change, negative = inhibition” value of the first is higher: 13.3% for the first, 4.47% for the second.

First: NC(=O)N1c2ccccc2C=Cc2ccccc21
Second: CC(C)[N+](C)(CCOC(=O)C1c2ccccc2Oc2ccccc21)C(C)C
The “activity change, negative = inhibition” value of the first is higher: -6.04% for the first, -18.4% for the second.

First: CCCN1C[C@H](CSC)C[C@@H]2c3cccc4[nH]cc(c34)C[C@H]21
Second: CCCN(CCC)CCc1cccc2c1CC(=O)N2
The “activity change, negative = inhibition” value of the first is lower: -21.9% for the first, -10.4% for the second.

Compared with `Nc1ncn([C@@H]2O[C@H](CO)[C@@H](O)[C@H]2O)c(=O)n1`, `NC(=O)c1ncn([C@@H]2O[C@H](CO)[C@@H](O)[C@H]2O)c1O` is higher in “activity change, negative = inhibition” value: -9.38% for the first, 35.2% for the second.

Compared with `O=c1[nH]c(=O)n([C@H]2C[C@H](O)[C@@H](CO)O2)cc1Br`, `Cc1nc2c([nH]1)c(=O)n(C)c(=O)n2Cc1ccco1` is lower in “activity change, negative = inhibition” value: -0.766% for the first, -14.7% for the second.

First: C[C@]12CCC(=O)C=C1CC[C@@H]1[C@@H]2CC[C@@]2(C)[C@H]1CC[C@]2(O)C(=O)CO
Second: O=C(CCCN1CCC(O)(c2cccc(C(F)(F)F)c2)CC1)c1ccc(F)cc1
The “activity change, negative = inhibition” value of the first is lower: -22.1% for the first, -18.2% for the second.

First: CCN(CC)CCNC(=O)c1ccc(NC(C)=O)cc1
Second: CCCN(CCC)C(=O)C(CCC(=O)O)NC(=O)c1ccccc1 (stereo unspecified)
The “activity change, negative = inhibition” value of the first is higher: -8.94% for the first, -13.8% for the second.

First: COc1cc(C(=O)OCCCN2CCCN(CCCOC(=O)c3cc(OC)c(OC)c(OC)c3)CC2)cc(OC)c1OC
Second: COc1cc(Cc2cnc(N)nc2N)cc(OC)c1OC
The “activity change, negative = inhibition” value of the first is lower: -27.9% for the first, -10.5% for the second.

Going from `CC1=NS(=O)(=O)c2cc(Cl)ccc2N1` to `NC(=O)c1cn(Cc2c(F)cccc2F)nn1`, the “activity change, negative = inhibition” value falls from -0.0915% to -10.1%.

Going from `CN(C)CC/C=C1\c2ccccc2COc2ccccc21` to `CN(C)CC[C@@H](c1ccc(Br)cc1)c1ccccn1`, the “activity change, negative = inhibition” value rises from -23.6% to -16.4%.

First: CCCCNC(=O)NS(=O)(=O)c1ccc(C)cc1
Second: CCCNC(C)C(=O)Nc1ccccc1C (stereo unspecified)
The “activity change, negative = inhibition” value of the first is lower: -11% for the first, -7.78% for the second.

Compared with `c1ccc2c(c1)CCCC2C1=NCCN1` (stereo unspecified), `CCn1ccnc1CC1COc2ccccc2O1` (stereo unspecified) is lower in “activity change, negative = inhibition” value: -15.8% for the first, -23.3% for the second.

Compared with `CN(C)C(=O)Oc1cccc([N+](C)(C)C)c1`, `CC[N+](C)(C)c1cccc(O)c1` is lower in “activity change, negative = inhibition” value: -6% for the first, -12.9% for the second.

Compared with `C=CCc1ccccc1OCC(O)CNC(C)C` (stereo unspecified), `CNCCC(Oc1ccccc1OC)c1ccccc1` (stereo unspecified) is higher in “activity change, negative = inhibition” value: -19% for the first, -11.8% for the second.

With `N[C@@H](COP(=O)(O)O)C(=O)O` the “activity change, negative = inhibition” value was -13.4%.

With `CCC(=O)c1ccc2c(c1)N(CCCN(C)C)c1ccccc1S2` the Potency was 39.8 µM (active).
In the case of `CN(C)[C@@H]1C(=O)C(C(N)=O)=C(O)[C@@]2(O)C(=O)C3=C(O)c4c(O)ccc(Cl)c4[C@@H](O)[C@H]3C[C@@H]12`, the Potency is reported as 56.2 µM (active).
`Cc1nnc(SCC2=C(C(=O)O)N3C(=O)[C@@H](NC(=O)Cn4cnnn4)[C@H]3SC2)s1` was tested, and the Potency was 50.1 µM (active).
